Sampled rows, rich in hits. Any-hit rate of the full collection: about 2.6%.
PAFAH1B3 inh: inhibitors of human PAFAH1B3; inhibition, % at 3.39 µM; actives 0.28% (n = 340,000); AID 492972; Q15102; recombinant PAFAH1B3, FP-rhodamine probe, fluorescence polarization;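 active means inhibition above the screen-wide average of all tested compounds plus 3 SD, cut at about 25% in these data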
PAFAH1B2 inh: blocks human PAF acetylhydrolase 1b catalytic subunit 2 | recombinant PAFAH1B2, FP-rhodamine activity probe, fluorescence polarization | inhibition, % at 3.39 µM | actives 1.2% (n = 340,000) | AID 492953;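 active means inhibition above the mean of all tested compounds plus 3 SD, cut at about 24% in these data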
Target sequence (P68402 whole entry, looked up): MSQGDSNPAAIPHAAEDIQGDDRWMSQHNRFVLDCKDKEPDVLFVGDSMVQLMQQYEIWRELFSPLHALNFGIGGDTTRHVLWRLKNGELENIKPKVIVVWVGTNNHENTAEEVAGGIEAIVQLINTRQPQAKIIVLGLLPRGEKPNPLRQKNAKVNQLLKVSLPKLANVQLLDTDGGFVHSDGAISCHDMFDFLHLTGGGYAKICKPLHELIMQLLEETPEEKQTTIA
PAFAH2 inh: inhibitors of human PAFAH2. Q99487. AID 492956. inhibition, % at 3.39 µM. actives 0.99% (n = 340,000). recombinant PAFAH2, FP-rhodamine activity probe, fluorescence polarization;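 active means inhibition above the mean over all tested compounds plus 3 SD, cut at about 30% in these data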;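 further: inhibitors block probe labeling of enzyme so polarization drops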
PKA-R2B activ: PKA-R2B complex activation; AID 504700; actives 0.079% (n = 340,000); PKA-R2B holoenzyme dissociation, Cy5-IP20 fluorescence polarization; R2B truncated from residue 108, S112A mutant; 0% DMSO only, 100% 113 µM cGMP; activation, % at 11.4 µM;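 active means activation above a cutoff set at the mean over all compounds plus 3 SD, cut at about 18% in these data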;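 further: higher means more holoenzyme dissociation and a rise in polarization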
pPAFAH FP inh: inhibitors of human plasma PAF acetylhydrolase (pPAFAH); actives 1.5% (n = 330,000); AID 463082; recombinant pPAFAH, FP-rhodamine probe fluorescence polarization; inhibition, % at 3.39 µM; Q13093;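 active means inhibition above the mean inhibition across the screen plus 3 SD, cut at about 25% in these data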;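 further: inhibitors block binding of the rhodamine activity-based probe so polarization drops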
Target sequence (Q13093 whole entry, looked up): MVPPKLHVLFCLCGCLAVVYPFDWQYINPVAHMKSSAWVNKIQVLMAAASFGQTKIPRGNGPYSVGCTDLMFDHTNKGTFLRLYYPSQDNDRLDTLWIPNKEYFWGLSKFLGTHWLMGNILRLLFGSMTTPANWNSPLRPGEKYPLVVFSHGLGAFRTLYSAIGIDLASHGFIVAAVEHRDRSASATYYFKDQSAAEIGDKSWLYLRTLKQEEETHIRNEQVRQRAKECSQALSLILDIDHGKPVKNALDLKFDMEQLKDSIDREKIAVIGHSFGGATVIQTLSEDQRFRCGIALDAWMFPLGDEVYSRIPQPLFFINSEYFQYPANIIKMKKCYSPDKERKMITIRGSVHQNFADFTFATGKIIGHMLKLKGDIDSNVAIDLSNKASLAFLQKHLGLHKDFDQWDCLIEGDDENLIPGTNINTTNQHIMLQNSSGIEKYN
PKA-R1A act: PKA-R1A complex activation. P00514+P68181. PKA-R1A dissociation, Cy5-IP20 fluorescence polarization; scaled: DMSO 0%, 113 µM cGMP 100%. activation, % at 11.4 µM. actives 0.083% (n = 340,000). AID 504707;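 active means percent activation above the mean of all tested compounds plus 3 SD, cut at about 19% in these data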;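 further: higher means more PKAc released from R1A so a rise in polarization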
Of the large screens only hits and unclear results are named; the others gave an inactive call; ! = not active in a repeat.

O=C(Nc1ccccn1)c1ccc(S(=O)(=O)N2CCCC2)cc1	none
Cc1cc(Nc2ccccc2)nn1C(=O)c1ccc(Br)cc1	PAFAH1B2 inh 27
CCC(C(=O)OCC(=O)Nc1cccc(S(=O)(=O)NC2=NCCCCC2)c1)c1ccccc1 (stereo not drawn)	none (no result: PAFAH1B3 inh, PAFAH1B2 inh, PAFAH2 inh, PKA-R2B activ, PKA-R1A act)
O=C(COC(=O)CC1CC2CCC1C2)NC(=O)NCc1ccco1 (stereo not drawn)	PAFAH1B2 inh 25.0
Cc1ccc(OCCC(=O)OCC(=O)Nc2c(C)nn(-c3ccccc3)c2C)cc1	none
CCC1C(=O)N=C(SCC(=O)Nc2ccc(C)cc2)N(c2ccccc2)C1=O (stereo not drawn)	none
COC(=O)c1ccccc1S(=O)(=O)C(C)(C)C	none
NC(=O)c1ccc(N2CCN(S(=O)(=O)c3cccs3)CC2)c([N+](=O)[O-])c1	none
N#Cc1c(Nc2ccccc2)sc(C(=O)C2CC2)c1N	PAFAH1B2 inh 28
O=C1c2ccccc2-c2onc3ccc(NCCCn4ccnc4)c1c23	pPAFAH FP inh 104.7 (no result: PAFAH1B3 inh, PAFAH1B2 inh, PAFAH2 inh, PKA-R2B activ, PKA-R1A act)
COc1ccc2cc(CCNS(=O)(=O)c3ccc(NC(C)=O)cc3)c(=O)[nH]c2c1	none
CC(=O)c1cc(O)c2ccccc2c1O	pPAFAH FP inh 26
O=C(COC(=O)C1CC2C=CC1C2)Nc1ccc2c(c1)OC(F)(F)O2 (stereo not drawn)	PAFAH2 inh 46, pPAFAH FP inh 26
O=C(NC(=S)NCCc1ccccn1)c1ccco1	none
O=C(CN1C(=O)NC2(CCc3ccccc32)C1=O)NCc1ccc(F)cc1 (stereo not drawn)	none (no result: pPAFAH FP inh)
N#CCSc1ncnc2ccccc12	none
C=CCn1c(SCC(=O)c2cccs2)nc2sc(C)cc2c1=O	pPAFAH FP inh 25
O/N=C/c1ccc2ccccc2c1	PAFAH1B2 inh 50.2
CCOc1ccc(CCNS(=O)(=O)c2ccc3c(c2)N(C(C)=O)CCO3)cc1OCC	none
O=C(CCNC(=O)c1ccc(Br)cc1)Nc1ccc(S(=O)(=O)Nc2ncccn2)cc1	pPAFAH FP inh 27.9
COc1ccc(S(=O)(=O)N2CCOCC2)cc1NC(=O)COc1ccc(C(C)=O)cc1OC	none (no result: pPAFAH FP inh)
CCc1cc2c(CN(C)Cc3ccccc3F)cc(=O)oc2cc1O	PAFAH1B2 inh 28
Nc1ccc(N2CCN(C(=O)c3cccs3)CC2)cc1	pPAFAH FP inh 32
CCOC(=O)c1c2c3c(cccc3n(C)c1=O)C(=O)c1ccccc1-2	PAFAH1B3 inh 26.1, pPAFAH FP inh 31.0
Cc1ccc(SCc2ccc(C(=O)Nc3cc([N+](=O)[O-])ccc3C)cc2)cc1	PAFAH1B2 inh 29
O=C(CSc1ncccn1)NCc1cccs1	none
NC(=O)CC(NC(=O)Cc1ccc(Br)cc1)c1ccc(N2CCC(Br)CC2)c([N+](=O)[O-])c1 (stereo not drawn)	pPAFAH FP inh 26
CCC(=O)Nc1ccc2nc3c(=O)[nH]c(=S)[nH]c3nc2c1	pPAFAH FP inh 26
Cc1ccc(SCC(=O)OCC(=O)NCCc2ccccc2)cc1C	pPAFAH FP inh 30
CCC(=O)NCc1c(C)c(C)n(Cc2ccccc2)c1-n1cccc1	PAFAH1B2 inh 28
O=C(O)c1[nH]c2ccccc2c1C(c1c(F)cccc1Cl)c1c(C(=O)O)[nH]c2ccccc12	PAFAH1B2 inh 49
CCOc1ccc(CCNC(=O)c2cccc(-n3cnnn3)c2)cc1OCC	none
Cc1c(CNC(=O)C2CC2)c(-n2cccc2)n(Cc2ccccc2)c1C	none
OCCCNc1ncnc2c1[nH]c1ccccc12	none
O=C(NNS(=O)(=O)c1ccc(Br)cc1)c1ccccc1-n1cccc1	PAFAH1B2 inh 29
O=C(NCc1cc([N+](=O)[O-])ccc1O)c1cccnc1Sc1ccc(Cl)cc1	none
CN1CCN(CCNC(=O)c2ccc(CS(=O)c3ccc(Br)cc3)o2)CC1 (stereo not drawn)	none (no result: PAFAH1B3 inh, PAFAH1B2 inh, PAFAH2 inh, pPAFAH FP inh)
CC(=O)N1CCc2cc(S(=O)(=O)CCC(=O)Nc3ccc(Cl)cc3F)ccc21	none
N#Cc1c(Nc2ccccc2)sc(C(=O)c2ccc(F)cc2)c1N	PAFAH1B2 inh 30
CC(=O)Nc1ccc(S(=O)(=O)N2CCC(C(=O)NCCc3ccc(Cl)cc3)CC2)cc1	PAFAH1B2 inh 27 (no result: pPAFAH FP inh)
Cc1ccnc(NCc2ccc(Br)cc2)c1	PAFAH1B2 inh 27
N#Cc1c(NC(=O)CSc2ncccn2)oc(-c2ccccc2)c1-c1ccccc1	pPAFAH FP inh 32
COc1cc(C[C@@H](C)[C@@H](C)Cc2ccc(O)c(OC)c2)ccc1O	PAFAH1B2 inh 27
COc1cc(-c2nc(Cc3ccccc3Cl)no2)cc(OC)c1OC	none
Cc1ccc(Nc2c([N+](=O)[O-])c(=O)oc3ccccc23)cc1	none
Cc1oc2ccc(OCc3ccc(F)cc3)cc2c1C(=O)O	PAFAH1B2 inh 24.5
CCCCCCCCNC(=O)CC(NS(=O)(=O)c1ccc(NC(C)=O)cc1)C(C)C (stereo not drawn)	pPAFAH FP inh 31.7
CC(C)C1C(=O)N(Cc2cn(CC3CCCCC3)nn2)CCS(=O)(=O)N1Cc1ccc(-c2ccccc2)cc1 (stereo not drawn)	none (no result: PAFAH1B3 inh, PAFAH1B2 inh, PAFAH2 inh, pPAFAH FP inh)
CC(C(=O)NC1(C#N)CCCCC1)N(C)CC(=O)Nc1ccc(Cl)c(Cl)c1 (stereo not drawn)	none
Cc1ccc(CNS(=O)(=O)c2ccc(Br)s2)cc1	PAFAH1B2 inh 25
N#Cc1c(N)sc2c1CCCCCC2	PAFAH1B2 inh 28
COC(=O)c1ccccc1NC(=O)CN1CCC(C(=O)c2ccc3c(c2)OCCO3)CC1	pPAFAH FP inh 32.6
O=C(O)CC1(CC(=O)Nc2ccccc2Br)CCCC1	none
COc1ccc2c(c1)[nH]c1c(N3CCN(Cc4ccc5c(c4)OCO5)CC3)ncnc12	pPAFAH FP inh 31
COCCNc1ncnc2c1[nH]c1ccccc12	pPAFAH FP inh 28
Cc1cc2oc(=O)cc(CN(C)Cc3cccc(F)c3)c2cc1C	none
COc1ccccc1CN1CC(C(=O)NCc2nc3ccccc3n2C)CCC1=O (stereo not drawn)	none (no result: pPAFAH FP inh)
O=C(O)c1[nH]c2ccccc2c1C(c1cc(Br)ccc1O)c1c(C(=O)O)[nH]c2ccccc12	PAFAH1B2 inh 94
COC/C=C/C1=CC2=CC(=O)C(C)(OC(=O)c3cnc4ccccc4n3)C(=O)C2=CN1C(CO)CO (stereo not drawn)	none
O=C(OCC(=O)N1CCCCC1)c1ccccc1SCC(=O)N1CCCCC1	none
O=C1CSC(c2ccc([N+](=O)[O-])cc2)N1C1CCCCC1 (stereo not drawn)	PAFAH1B2 inh 27.4
O=C(N=Nc1c(O)[nH]c2ccccc12)c1ccccc1NS(=O)(=O)c1cccs1	none

Source: PubChem (The Scripps Research Institute Molecular Screening Center)
